FEN1 inh-1: human FEN1 inhibition | Recombinant FEN1 flap cleavage, fluorescence, 15 min | 0.35% of 390,000 active | Potency, µM (titrated, usually from 114 µM), without a hit: top-dose activity change, negative = inhibition, actives largely listed as inhibitors | P39748 | AID 588795; further: on the % scale 0 is the no-effect control and ±100 the full control effect; nearly all actives have a fitted effect of over 65% in size
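Enzyme 10 nM, 15 min RT preincubation with compound; start with substrate 50 nM final; reads at 0 and 15 min; qHTS titration, four-parameter Hill fit.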
WRN helicase inh-1: inhibitors of human WRN helicase. Q14191. 0.46% of 360,000 active. WRN helicase unwinding, fluorescent forked duplex, kinetic. Potency, µM (doses to about 114 µM), without a hit: at the highest dose activity change, negative = inhibition, hits mostly inhibitors. AID 651768; further: on the % scale 0 is the no-effect control and ±100 the full control effect; nearly all actives have a fitted effect of over 55% in size
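Fluorescence dequenching readout, ex 525 nm/em 598 nm, kinetic mode: forked duplex DNA (100 nM final) with adjacent fluorophore and quencher unwound by WRN (20 nM final) with 2 mM ATP. Compound preincubation 15 min, room temperature.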
Pol eta inh-1: inhibitors of human DNA polymerase eta | Q9Y253 | AID 588591 | recombinant Pol eta, fluorescent DNA replication assay | Potency, µM (series often up to 114 µM), for the others: at the highest dose activity change, negative = inhibition, actives largely listed as inhibitors | 1.2% of 390,000 active; further: on the % scale 0 is the no-effect control and ±100 the full control effect
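Fluorescent replication assay: 50 nM final substrate added after a 15 min room-temperature compound preincubation with 10 nM enzyme. Signal taken at 0 min and again at 10 min.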
POLB inh: DNA polymerase beta (human) inhibition | P06746 | Pol beta primer extension/strand displacement, fluorescence kinetic | Potency, µM (highest dose often 114 µM), for inactives: at the top dose activity change, negative = inhibition, usual class: inhibitors | 1.3% of 340,000 active | AID 485314; further: on the % scale 0 is the no-effect control and ±100 the full control effect
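Curves were derived by four-parameter Hill fits of normalized qHTS data. The kinetic fluorescent primer-extension read was taken at 0 and 10 min after 50 nM substrate, following a 15 min room-temperature preincubation of 10 nM enzyme with compounds.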
Pol iota inh: blocks human DNA polymerase iota activity; Q9UNA4; 1% of 390,000 active; Potency, µM (top dose mostly 115 µM), inactives show at the top dose activity, negative = inhibition, hits mostly inhibitors; Pol iota fluorescent replication assay, 10 min
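Fluorescent replication assay read twice, at 0 min and 10 min after adding 50 nM (final) substrate. Enzyme (10 nM) and compounds were first incubated 15 min at room temperature; enzyme-free buffer wells were negative controls.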
Pol kappa inh-1: inhibitors of human DNA polymerase kappa | Potency, µM (titrated, usually from 107 µM), without a hit: at the top dose activity, negative = inhibition, actives largely listed as inhibitors | purified Pol kappa, fluorescent DNA synthesis assay, 10 min | 0.53% of 400,000 active; further: on the % scale 0 is the no-effect control and ±100 the full control effect
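Fluorescent qHTS in 1536-well format: enzyme (10 nM) and compound sat 15 min at room temperature before 50 nM substrate (final) was added. Signal taken at 0 and 10 min; no-enzyme buffer wells were negative controls.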
PGK validate: validation of Trypanosoma brucei phosphoglycerate kinase inhibitors; shares compounds with Pol kappa inh-1; Potency, µM (doses to about 57.5 µM), for the others: at the top dose activity change, negative = inhibition, hits mostly inhibitors; TbPGK coupled GAPDH assay, Kinase-Glo luminescence; 79% of 500 active; further: on the % scale 0 is the no-effect control and ±100 the full control effect; nearly all actives have a fitted effect of over 65% in size
POLI cherry-pick: Human Pol iota inhibitor confirmatory assay; 77% of 1,500 active; Pol iota primer extension, TAMRA/BHQ fluorescence; Potency, µM, usual class: inhibitors; shares compounds with Pol kappa inh-1
Pol kappa inh-2: Pol kappa (human) inhibition, cherry-pick confirmation | shares compounds with Pol eta inh-1 | purified Pol-kappa, fluorescent strand-displacement substrate | 76% of 920 active | AID 720501 | Potency, µM, most hits filed as inhibitors
Pol eta inh-2: Pol eta (human) inhibition, cherry-pick confirmation | 64% of 2,600 active | Pol eta primer extension, TAMRA/BHQ fluorescence, 10 min | Potency, µM, hits mostly inhibitors | shares compounds with Pol eta inh-1
FEN1 inh-2: confirmation of human FEN1 inhibitors | shares compounds with FEN1 inh-1 | FEN1 flap cleavage, TAMRA/BHQ2 fluorogenic DNA substrate | Potency, µM, most hits filed as inhibitors | 79% of 880 active | AID 720498; further: nearly all actives have a fitted effect of over 60% in size
WRN helicase inh-2: confirmation of human WRN helicase inhibitors; shares compounds with WRN helicase inh-1; WRN helicase DNA unwinding, fluorescence kinetic; Potency, µM (titrated, usually from 57.1 µM), inactives show at the highest dose activity, negative = inhibition, actives largely listed as inhibitors; 63% of 610 active; AID 720497; further: nearly all actives have a fitted effect of over 65% in size
TO DNA binding: binds DNA, flagged in WRN inhibitor counterscreen. shares compounds with WRN helicase inh-1. thiazole orange DNA binding displacement, fluorescence. Potency, µM (doses to about 57.1 µM), inactives show top-dose activity change, negative = inhibition, actives largely listed as inhibitors. 10% of 610 active. AID 720499;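 further: drop in dye fluorescence marks compound binding to DNA; on the % scale 0 is the no-effect control and ±100 the full control effect; nearly all actives have a fitted effect of over 60% in size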
BLM helicase inh: counter-screen for WRN helicase inhibitors: human BLM helicase inhibition | Recombinant BLM helicase DNA unwinding, red fluorescence | Potency, µM (highest dose often 57.1 µM), inactives show top-dose activity change, negative = inhibition, actives largely listed as inhibitors | 60% of 610 active | shares compounds with WRN helicase inh-1; further: nearly all actives have a fitted effect of over 60% in size
Target sequence (P54132 whole entry, looked up): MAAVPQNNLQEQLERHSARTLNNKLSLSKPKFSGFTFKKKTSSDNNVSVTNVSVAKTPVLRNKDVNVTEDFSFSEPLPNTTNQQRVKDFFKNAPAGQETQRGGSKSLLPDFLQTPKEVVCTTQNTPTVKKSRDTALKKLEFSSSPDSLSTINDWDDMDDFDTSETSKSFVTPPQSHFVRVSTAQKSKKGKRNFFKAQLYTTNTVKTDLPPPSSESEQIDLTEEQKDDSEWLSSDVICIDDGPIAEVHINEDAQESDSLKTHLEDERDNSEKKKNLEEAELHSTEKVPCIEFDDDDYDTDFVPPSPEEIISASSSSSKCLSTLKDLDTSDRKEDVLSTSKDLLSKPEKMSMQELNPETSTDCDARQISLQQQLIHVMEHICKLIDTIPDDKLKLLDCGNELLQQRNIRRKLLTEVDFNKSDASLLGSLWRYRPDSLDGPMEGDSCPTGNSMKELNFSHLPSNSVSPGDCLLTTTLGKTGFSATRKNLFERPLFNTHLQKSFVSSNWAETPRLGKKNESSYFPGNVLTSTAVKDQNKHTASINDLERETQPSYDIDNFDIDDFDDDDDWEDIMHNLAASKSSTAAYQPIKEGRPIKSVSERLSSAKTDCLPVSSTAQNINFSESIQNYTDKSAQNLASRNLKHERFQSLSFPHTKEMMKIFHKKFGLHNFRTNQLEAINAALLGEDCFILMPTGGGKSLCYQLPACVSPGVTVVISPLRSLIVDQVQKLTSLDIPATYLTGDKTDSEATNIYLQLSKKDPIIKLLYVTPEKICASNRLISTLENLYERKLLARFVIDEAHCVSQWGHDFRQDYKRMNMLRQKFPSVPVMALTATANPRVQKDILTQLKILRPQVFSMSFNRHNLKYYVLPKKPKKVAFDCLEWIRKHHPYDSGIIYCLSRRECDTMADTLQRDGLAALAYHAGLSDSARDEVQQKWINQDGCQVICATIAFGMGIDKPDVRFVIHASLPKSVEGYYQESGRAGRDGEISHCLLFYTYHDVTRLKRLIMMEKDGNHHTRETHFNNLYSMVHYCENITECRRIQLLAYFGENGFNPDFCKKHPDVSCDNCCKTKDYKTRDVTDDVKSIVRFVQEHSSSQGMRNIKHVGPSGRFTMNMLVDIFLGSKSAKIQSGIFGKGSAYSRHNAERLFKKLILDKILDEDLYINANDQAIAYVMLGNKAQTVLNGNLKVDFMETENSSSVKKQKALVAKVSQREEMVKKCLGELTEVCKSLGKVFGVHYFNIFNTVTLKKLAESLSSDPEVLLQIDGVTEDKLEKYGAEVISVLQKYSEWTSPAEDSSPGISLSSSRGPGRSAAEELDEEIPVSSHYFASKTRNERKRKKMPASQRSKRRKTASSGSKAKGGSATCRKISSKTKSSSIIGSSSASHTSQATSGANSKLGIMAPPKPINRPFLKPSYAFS
The depositor's hits bear a star; ? = inconclusive; . = not tested or not shown; ! = a repeat was not active; [ ] = dose if it differs, or a comment. Shown are actives, neighbours in structure and some others; about 2.4% of the full set was active somewhere. The call rests on the fitted dose curve; in most records, active means well fitted curve in the direction sought with a large enough effect; inconclusive means small, poorly fitted or top-dose-only effect, or another doubt; inactive means no such curve, though single readings can be large; an effect the other way counts as inactive or inconclusive. Potency means the concentration at half of the fitted maximal effect.

SMILES	FEN1 inh-1	WRN helicase inh-1	Pol eta inh-1	POLB inh	Pol iota inh	Pol kappa inh-1	PGK validate	POLI cherry-pick	Pol eta inh-2	FEN1 inh-2	WRN helicase inh-2	TO DNA binding	BLM helicase inh	others
N#C/C(=C\c1ccc(-c2cc(Cl)ccc2Cl)o1)C(=O)Nc1ccccc1C(=O)O	?	.	40µM*	?	?	?	.	75*	?	.	17µM*	11µM*	3µM*	Pol kappa inh-2=11*
O=C(N/N=C/C=C/c1ccc2c(c1)OCO2)c1ccc([N+](=O)[O-])cc1	0%	-13%	4%	2%	18%	-15%	.	.	.	.	.	.	.
O=C(O)CSc1cc(C(=O)c2ccccc2O)cn2c(=O)c3c4c(sc3nc12)CCCC4	?	45µM*	?	?	?	45µM*	.	27*	?	48*	9.6µM*	?	3.4µM*
CCN(CC)CCCNC(=O)c1cc2c(-c3cccc(OC)c3)nn(C)c2s1	?	54%	12%	-27%	-23%	-3%	.	.	.	?	.	.	.
O=C1CC(=O)NC(SCC(=O)Nc2ccccc2[N+](=O)[O-])=N1	?	40µM*	5.6µM*	?	2.8µM*	40µM*	10µM*	12*	6*	?	.	.	.
COc1cc(NC(=O)c2noc3c2CCC3)c(OC)cc1Cl	?	?	18µM*	10µM*	?	32µM*	.	38*	38*	.	?	-5%	22µM*
Nc1ccc2nc(-c3cccc(-c4nc5ccc(N)cc5[nH]4)n3)[nH]c2c1	?	20µM*	20µM*	25µM*	14µM*	56µM*	.	17*	19*	1.7*	5.4µM*	17µM*	4.8µM*	Pol kappa inh-2=27*
N#CC(C#N)=C(N)/C(C#N)=C/c1cc(O)c(O)c(O)c1	8.9µM*	?	?	.	?	0.79µM*	.	47*	.	19*	.	.	.
COc1cccc2c1C(=O)c1c(O)c3c(c(O)c1C2=O)CC(O)(C(C)=O)CC3OC1CC(N(C)C)C(O)C(C)O1 (centres undefined)	32µM*	18µM*	11µM*	.	22µM*	?	.	11*	19*	38*	24µM*	240%	24µM*	Pol kappa inh-2=24*
O=C(Nc1ccc(Cl)c(Cl)c1)Nc1nnc(-c2ccncc2)s1	-9%	?	?	?	?	?	.	?	.	.	2.7µM*	45%	1.2µM*
COc1cccc(NC(=O)c2oc3ccccc3c2NC(=O)C23CC4CC(CC(C4)C2)C3)c1	-1%	.	-7%	27%	-16%	-2%	.	.	.	.	.	.	.
CC1CC=CC2C1C(=O)N(Cc1ccccc1)C2c1ccoc1 (centres undefined)	-20%	.	.	.	?	-19%	.	.	.	.	.	.	.
O=C1NN(c2ccccc2)C(=O)/C1=C/c1ccc(-c2ccc(Cl)c(C(=O)O)c2)o1	?	35µM*	7.1µM*	13µM*	?	?	.	42*	30*	.	19µM*	-18%	?
COc1ccccc1N1CCN(C(=O)c2cc3c(=O)n(Cc4cccnc4)ccc3nc2C)CC1	2%	.	-9%	-15%	6%	-12%	.	.	.	.	.	.	.
O=C(O)c1ccc2nc(-c3cc4cccc(O)c4oc3=O)[nH]c2c1	28µM*	.	.	8.9µM*	?	?	.	24*	21*	43*	11µM*	19µM*	3µM*	Pol kappa inh-2=27*
O=C1OC(c2cccs2)=N/C1=C/c1ccc(-c2cccc(C(=O)O)c2)o1	40µM*	?	14µM*	3.5µM*	20µM*	45µM*	.	38*	27*	.	19µM*	?	?
O=C1c2cccc(NCCCNCCO)c2C(=O)c2cccc(NCCCNCCO)c21	3.5µM*	10µM*	4.5µM*	.	45µM*	32µM*	.	19*	38*	4.3*	1.1µM*	0.86µM*	1.7µM*	Pol kappa inh-2=17*
Cc1ccc(OCC(=O)c2c(N)n(C)c(=O)n(C)c2=O)c([N+](=O)[O-])n1	?	45µM*	11µM*	.	10µM*	35µM*	.	34*	30*	.	17µM*	-14%	4.8µM*	Pol kappa inh-2=11*
Cc1cccc(N2NC(=O)/C(=C/c3ccc(-c4ccc(Cl)c(C(=O)O)c4)o3)C2=O)c1	?	40µM*	6.3µM*	25µM*	3.5µM*	35µM*	.	34*	17*	.	9.6µM*	?	9.6µM*
COCCCNC(=O)c1ccc(Cn2c(SCc3ccc(F)cc3)nc3cccnc32)cc1	-10%	.	-2%	26%	49%	0%	.	.	.	.	.	.	.
C[C@@H]1NC(=O)[C@H](CCC(N)=O)NC(=O)c2cc([N+](=O)[O-])cc(I)c2NCC[C@@H](C(N)=O)NC1=O	0%	-3%	-14%	20%	-2%	1%	.	.	.	.	.	.	.
CCOc1cccc(/C(O)=C2/C(=O)C(=O)N(Cc3cccnc3)C2c2ccco2)c1 (centres undefined)	1%	-4%	0%	12%	-1%	-17%	.	.	.	.	.	.	.

Assay outcomes: PubChem, National Center for Advancing Translational Sciences (NCATS)
